Screening data deposited in PubChem by National Center for Advancing Translational Sciences (NCATS).
A selection: hits, their analogues and other compounds. The true share with any hit is near 2.8%.
KDM5B inh – Primary screen for KDM5B Histone Demethylases FDH-coupled qHTS; 220,000 tested, 2.6% active; KDM5B demethylase, FDH-coupled NADH fluorescence (FDH is formaldehyde dehydrogenase); Potency, µM (highest dose often 57.7 µM), usual class: inhibitors; Lysine-specific demethylase 5B (Homo sapiens), Q9UGL1; also: potency is read from the fitted curve at half-maximal effect; 0% is about no effect; nearly all actives have a fitted effect of over 70% in size
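Coupled FDH/NAD⁺ fluorescence readout. KDM5BΔAP 200 nM final; compound titration, 10 min RT preincubation; substrate mix 12.5 µM H3K4me3, 25 µM 2-OG, 50 µM Fe(II), 100 µM ascorbate, 0.25 mM NAD⁺, 0.25 U/mL FDH; ΔRFU over 30 min.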
HEK293 viab – GF-AFC viability counterscreen for inhibitors of alpha-synuclein gene (SNCA) expression. HEK-293-SNCA-luc viability, GF-AFC fluorescence, 24 h. Potency, µM (highest dose often 57.1 µM), for inactives: at the top dose activity change, negative = cytotoxicity, actives largely listed as cytotoxic. 150,000 tested, 0.12% active;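 also: potency is read from the fitted curve at half-maximal effect; 0% = DMSO-treated cells and -100% = medium-only wells without cells; nearly all actives have a fitted effect of over 30% in size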
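HEK-293-SNCA-luc cells (1500/well) plated 24 h, then exposed 24 h to a dilution series; GF-AFC added 30 min at 37C, fluorescence 405/540 nm; normalised to medium-only and DMSO wells, Hill fit.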
SNCA expr inhib – Primary qHTS assay for inhibitors of alpha-synuclein gene (SNCA) expression; HEK-293 SNCA-luciferase knock-in, luminescence, 24 h; Potency, µM (highest dose often 57.2 µM), inactives show at the top dose activity change, negative = inhibition, hits mostly inhibitors; 140,000 tested, 0.17% active;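 also: potency is read from the fitted curve at half-maximal effect; plate controls were DMSO cells for no effect and cell-free wells for full effect; nearly all actives have a fitted effect of over 45% in size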
IP6K1 inh – Primary qHTS assay for small molecule inhibitors of Inositol hexaphosphate kinase 1 (IP6K1). IP6K1 kinase, ADP-Glo luminescence, 2 h; active compounds read low. activity change, % (series mostly up to about 58 µM). 140,000 tested, 0.81% active. AID 1645851, 2021; in the data active = activity change below about -25%; also: % is scaled to controls: 0 for no effect and ±100 for the full control effect
Target sequence (Q92551 whole entry, looked up): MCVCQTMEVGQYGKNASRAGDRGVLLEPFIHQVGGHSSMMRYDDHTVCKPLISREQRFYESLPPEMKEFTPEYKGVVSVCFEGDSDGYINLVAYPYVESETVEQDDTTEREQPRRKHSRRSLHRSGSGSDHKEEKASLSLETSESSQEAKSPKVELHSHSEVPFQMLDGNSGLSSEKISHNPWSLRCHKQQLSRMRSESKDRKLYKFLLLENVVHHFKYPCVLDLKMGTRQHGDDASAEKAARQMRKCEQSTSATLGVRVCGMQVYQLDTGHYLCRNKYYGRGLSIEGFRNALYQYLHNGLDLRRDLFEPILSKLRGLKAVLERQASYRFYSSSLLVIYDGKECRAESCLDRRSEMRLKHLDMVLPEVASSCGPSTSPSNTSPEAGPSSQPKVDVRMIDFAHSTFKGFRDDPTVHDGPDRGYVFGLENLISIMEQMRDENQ
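ADP-Glo luminescence measures ADP made by human IP6K1 during a 2 h RT reaction with ATP/IP6 (mix at 1.3 mM/130 uM); top library doses 57.5 and 19.1 uM final.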
Numbers without * were called inactive; i = inactive; u = inconclusive; x = no result given; [ ] = another dose, or the depositor's remark. Unless noted, calls follow the shape of the dose curve; as a rule, active = well fitted curve in the direction sought with a large enough effect; inconclusive = small, poorly fitted or top-dose-only effect, or another doubt; inactive = no such curve, though single readings can be large; an effect the other way counts as inactive or inconclusive.

SMILES	KDM5B inh	HEK293 viab	SNCA expr inhib	IP6K1 inh
Cc1ccc(S(=O)(=O)CCC(=O)OCC(=O)NC2CCC(C)CC2)cc1 (stereo unspecified)	i	x	x	x
CCc1noc(-c2cccn3c(CNC(=O)c4ccoc4)nnc23)n1	14µM*	-3%	-30%	2
CC(=O)Nc1ccc(-c2c(C3CC3)nn(-c3cccc(C)c3)c2OC(C)=O)cc1	u	u	-14%	21
Cc1cc(C)cc(NC(=O)CSc2nccn2-c2ccccc2)c1	i	7%	-6%	21
CC(=O)N1CCN(C(=O)c2nc(N)nc3c2CCCC3)CC(O)C1 (stereo unspecified)	25µM*	-2%	3%	5
COCCN1CCC(CNc2nccc(-c3ccccn3)n2)C1 (stereo unspecified)	28µM*	10%	12%	47
Cc1cccc(-c2noc([C@@H]3Cc4nc[nH]c4CN3C(=O)c3ccc(F)cc3)n2)c1	i	-8%[87.6 µM]	u	-14
COc1cncc(Nc2ncc(-c3cccnc3)c3c2OCC3)c1	i	5%[87.6 µM]	109%[87.6 µM]	-20
O=C(c1ccc2cccnc2c1O)N1CCCC(CCc2ccccc2F)C1 (stereo unspecified)	11µM*	-19%	u	-9
Cn1c2c(c3cc(F)ccc31)CN(C(=O)Nc1ccccc1)CC2	u	3%	19%	-3
COCCOc1ncccc1-c1noc([C@@H]2CCCN2Cc2ccc(C(=O)O)cc2)n1	u	-2%[87.6 µM]	-5%[87.6 µM]	-2
O=C(O)COCC(=O)N[C@H]1CCN2C(=O)c3cc(/C=C/c4ccccc4)ccc3NC(=O)[C@H]12	32µM*	4%	-12%	-1
COC(=O)c1sc(=S)n(-c2cc(C)cc(C)c2)c1N	i	x	x	x
O=C(C[C@@H]1O[C@H](CNS(=O)(=O)c2ccccc2)[C@@H](O)[C@H]1O)NCCN1CCOCC1	i	7%	0%	-7
Cc1ccc(CN2CCC(Oc3ccc4ncccc4c3)(C(=O)O)CC2)o1	u	1%	-7%	-13
O=C1c2ccccc2C(=O)c2c(NCCc3ccc(O)cc3)ccc(NCCc3ccc(O)cc3)c21	x	28µM*	u	x
S=C(Cc1nc(-c2ccccc2)cs1)N1CCOCC1	i	x	x	x
N#Cc1cccc(-c2cn3c(n2)N(C(=O)c2ccccn2)CCC3)c1	18µM*	6%	14%	7
O=C(NCc1nnc2c(-c3nc(C4CC4)no3)cccn12)c1cc(F)ccc1F	28µM*	10%	-6%	17
COc1ccc(-c2nc(-c3c(C)noc3C)cc3cc(CO)oc23)cn1	35µM*	6%[87.6 µM]	74%[87.6 µM]	11
O=C(O)c1cccc2c1CCN2C(=O)Nc1ccc(F)cc1	i	9%	0.89µM*	-19
CCc1ccc(CNC(=O)CCC2CCCN(S(=O)(=O)c3ccccc3C)C2)cc1 (stereo unspecified)	u	-4%	9%	3
COc1ccc2nc3n(c2c1)[C@@H](CNCc1ccc(C#N)cc1)COC3	28µM*	-18%[87.6 µM]	3%[87.6 µM]	-3
COCCNc1cc(-c2noc([C@@H]3CCCN3C3CCN(C(C)=O)CC3)n2)ccn1	40µM*	-1%[87.6 µM]	-3%[87.6 µM]	2
COc1cccc(-c2nc3cnccn3c2NCCC(=O)NC2CCCCCC2)c1	28µM*	u	19%	2
N[C@@H]1CCN(Cc2ccccc2OCc2ccc(Cl)cc2)C[C@H]1O	i	-14%	1%	4
Cc1nn(Cc2ccccc2)c(C)c1[C@@H]1C=C[C@@H](NC(=O)c2ccco2)C1	u	-10%[87.6 µM]	9%[87.6 µM]	-3
CC1=C[C@@H](CN(C)Cc2cccnc2)[C@H](C(C)C)C[C@H]1Cc1nnc(-c2ccc([N+](=O)[O-])cc2)o1	13µM*	u	-11%	16
O=C(NC1CCN(Cc2ccccc2)CC1)C1CC(=O)N(c2n[nH]c3cccc(F)c23)C1 (stereo unspecified)	i	5%	-14%	3
c1ccc(CN2CCNc3cc(-c4ccncc4)ncc3C2)cc1	i	-10%[87.6 µM]	-15%[87.6 µM]	-15
